Assay results as given in publication PMC7862700, “An all-to-all approach to the identification of sequence-specific readers for epigenetic DNA modifications on cytosine”.

How the values were obtained:
Assay in all cases: DAPPL (digital affinity profiling via proximity ligation, sequencing); 10 mM Tris-HCl pH 7.5, 50 mM NaCl, 1 mM DTT, 4% glycerol, room temperature, 30 min; GST-TFs on glutathione beads, 16-mer random dsDNA library, 0.1% formaldehyde crosslink after washing; high values mean tight binding
[1] = target: ETV5 (Homo sapiens, UniProt P41161 1-510); conditions: protein: recombinant; tags: N-terminal GST; dsDNA, one strand shown
Outline: (§1)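 Yeast served to express human transcription factors as GST fusions, which were then captured on glutathione beads and labelled with DNA barcodes. Pooled with a tag-only sample, they were incubated with 200 nmole of a 16-mer random double-stranded DNA library for 30 min at room temperature in Tris/NaCl/DTT/glycerol buffer, washed, crosslinked with 0.1% formaldehyde, ligated by proximity, amplified by PCR and sequenced. Dividing each hexamer's read frequency for a factor by its frequency for the tag-only sample gives the binding signal.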

[2] = target: HSF1 (Homo sapiens, UniProt Q00613 1-529); conditions: protein: recombinant; tags: N-terminal GST; chain copies: 3; dsDNA, one strand shown
Outline: as §1

[3] = target: T1, SPIC (Homo sapiens, UniProt Q8N5J4 1-248); conditions: protein: recombinant; tags: N-terminal GST; dsDNA, one strand shown
T1 sequence: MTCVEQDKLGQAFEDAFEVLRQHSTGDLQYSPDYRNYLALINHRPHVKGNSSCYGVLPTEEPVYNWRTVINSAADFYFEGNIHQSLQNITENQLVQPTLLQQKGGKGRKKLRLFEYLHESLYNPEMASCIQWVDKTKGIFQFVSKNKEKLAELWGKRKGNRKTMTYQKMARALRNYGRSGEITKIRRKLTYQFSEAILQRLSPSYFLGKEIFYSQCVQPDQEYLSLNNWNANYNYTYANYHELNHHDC
Outline: as §1

[4] = target: ELF4 (Homo sapiens, UniProt Q99607 1-663); conditions: protein: recombinant; tags: N-terminal GST; dsDNA, one strand shown
Outline: as §1

[5] = target: T2, ELK4 (Homo sapiens, UniProt P28324-2 1-405); conditions: protein: recombinant; tags: N-terminal GST; dsDNA, one strand shown
T2 sequence: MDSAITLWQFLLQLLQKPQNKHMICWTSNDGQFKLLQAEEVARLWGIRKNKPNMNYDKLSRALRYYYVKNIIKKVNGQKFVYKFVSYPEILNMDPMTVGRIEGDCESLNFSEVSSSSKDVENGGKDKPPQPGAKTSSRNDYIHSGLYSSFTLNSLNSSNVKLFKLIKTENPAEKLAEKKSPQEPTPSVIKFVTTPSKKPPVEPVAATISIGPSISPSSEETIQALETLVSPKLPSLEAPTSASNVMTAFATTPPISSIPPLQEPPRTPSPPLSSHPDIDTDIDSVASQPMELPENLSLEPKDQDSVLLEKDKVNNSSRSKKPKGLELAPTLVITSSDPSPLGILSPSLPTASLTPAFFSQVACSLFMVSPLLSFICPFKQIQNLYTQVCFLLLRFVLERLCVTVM
Outline: as §1

[6] = target: T3, ETV2 (Homo sapiens, UniProt O00321 1-342); conditions: protein: recombinant; tags: N-terminal GST; dsDNA, one strand shown
T3 sequence: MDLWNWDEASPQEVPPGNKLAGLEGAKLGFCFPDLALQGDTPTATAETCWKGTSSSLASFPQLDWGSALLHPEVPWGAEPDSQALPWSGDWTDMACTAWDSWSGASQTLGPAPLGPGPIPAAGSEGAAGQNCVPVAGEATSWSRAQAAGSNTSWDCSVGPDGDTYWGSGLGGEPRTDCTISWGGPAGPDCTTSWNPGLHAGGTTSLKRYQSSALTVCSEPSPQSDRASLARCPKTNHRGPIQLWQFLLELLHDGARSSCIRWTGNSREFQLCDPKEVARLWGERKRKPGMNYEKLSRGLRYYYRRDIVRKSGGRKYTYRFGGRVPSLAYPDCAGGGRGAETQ
Outline: as §1

[7] = target: T4, ELF3 (Homo sapiens, UniProt P78545 1-371); conditions: protein: recombinant; tags: N-terminal GST; dsDNA, one strand shown
T4 sequence: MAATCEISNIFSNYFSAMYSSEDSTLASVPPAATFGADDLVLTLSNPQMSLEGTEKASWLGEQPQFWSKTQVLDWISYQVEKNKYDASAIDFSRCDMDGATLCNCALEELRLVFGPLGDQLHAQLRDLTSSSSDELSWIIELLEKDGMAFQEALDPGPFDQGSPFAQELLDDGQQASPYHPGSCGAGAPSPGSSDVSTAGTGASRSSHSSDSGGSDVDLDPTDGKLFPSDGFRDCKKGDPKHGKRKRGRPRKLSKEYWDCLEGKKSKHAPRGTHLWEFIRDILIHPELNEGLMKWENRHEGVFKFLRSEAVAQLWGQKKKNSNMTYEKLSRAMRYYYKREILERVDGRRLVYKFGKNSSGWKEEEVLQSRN
Outline: as §1

[8] = target: CRX (Homo sapiens, UniProt O43186 1-299); conditions: protein: recombinant; tags: N-terminal GST; dsDNA, one strand shown
Outline: as §1

[9] = target: ETV1 (Homo sapiens, UniProt P50549 1-477); conditions: protein: recombinant; tags: N-terminal GST; dsDNA, one strand shown
Outline: as §1

[10] = target: T5, ERF (Homo sapiens, UniProt P50548 1-548); conditions: protein: recombinant; tags: N-terminal GST; dsDNA, one strand shown
T5 sequence: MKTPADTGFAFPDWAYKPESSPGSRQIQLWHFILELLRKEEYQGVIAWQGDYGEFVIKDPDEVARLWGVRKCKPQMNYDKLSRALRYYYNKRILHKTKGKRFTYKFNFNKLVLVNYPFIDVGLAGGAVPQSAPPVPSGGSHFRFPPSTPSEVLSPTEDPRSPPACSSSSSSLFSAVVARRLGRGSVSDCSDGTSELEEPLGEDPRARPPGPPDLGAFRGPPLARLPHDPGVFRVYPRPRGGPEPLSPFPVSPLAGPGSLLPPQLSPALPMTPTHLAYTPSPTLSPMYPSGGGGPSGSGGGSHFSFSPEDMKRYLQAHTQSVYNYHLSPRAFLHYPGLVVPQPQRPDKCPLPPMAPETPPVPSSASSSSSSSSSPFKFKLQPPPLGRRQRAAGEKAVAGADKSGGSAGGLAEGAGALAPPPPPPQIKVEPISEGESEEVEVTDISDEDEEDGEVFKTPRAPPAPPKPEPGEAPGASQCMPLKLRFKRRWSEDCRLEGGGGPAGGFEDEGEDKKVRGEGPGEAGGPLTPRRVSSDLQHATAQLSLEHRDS
Outline: as §1

[11] = target: T6, ETV3L (Homo sapiens, UniProt Q6ZN32 1-361); conditions: protein: recombinant; tags: N-terminal GST; dsDNA, one strand shown
T6 sequence: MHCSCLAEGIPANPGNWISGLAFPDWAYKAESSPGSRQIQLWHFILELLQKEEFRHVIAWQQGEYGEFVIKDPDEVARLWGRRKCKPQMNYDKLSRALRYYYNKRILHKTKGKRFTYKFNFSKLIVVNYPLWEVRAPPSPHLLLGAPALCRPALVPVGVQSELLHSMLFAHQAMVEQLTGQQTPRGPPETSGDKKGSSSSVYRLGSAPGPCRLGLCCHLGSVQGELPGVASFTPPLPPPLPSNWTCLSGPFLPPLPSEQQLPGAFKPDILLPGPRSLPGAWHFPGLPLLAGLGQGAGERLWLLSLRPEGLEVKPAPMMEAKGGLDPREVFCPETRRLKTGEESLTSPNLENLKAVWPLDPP
Outline: as §1

[12] = target: T7, ETS2 (Homo sapiens, UniProt P15036 1-469); conditions: protein: recombinant; tags: N-terminal GST; dsDNA, one strand shown
T7 sequence: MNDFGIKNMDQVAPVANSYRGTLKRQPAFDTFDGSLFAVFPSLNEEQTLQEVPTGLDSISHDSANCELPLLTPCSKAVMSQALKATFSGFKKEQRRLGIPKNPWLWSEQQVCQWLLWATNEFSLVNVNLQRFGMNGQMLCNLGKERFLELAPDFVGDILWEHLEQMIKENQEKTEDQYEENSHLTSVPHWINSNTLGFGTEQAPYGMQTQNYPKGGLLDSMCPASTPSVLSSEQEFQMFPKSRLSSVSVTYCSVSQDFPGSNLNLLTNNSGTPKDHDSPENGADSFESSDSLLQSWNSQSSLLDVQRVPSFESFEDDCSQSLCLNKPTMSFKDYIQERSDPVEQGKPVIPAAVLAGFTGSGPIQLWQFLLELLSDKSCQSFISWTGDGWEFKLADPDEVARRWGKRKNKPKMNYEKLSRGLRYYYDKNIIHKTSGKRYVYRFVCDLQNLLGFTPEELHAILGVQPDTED
Outline: as §1

[13] = target: T8, SPDEF (Homo sapiens, UniProt O95238 1-335); conditions: protein: recombinant; tags: N-terminal GST; dsDNA, one strand shown
T8 sequence: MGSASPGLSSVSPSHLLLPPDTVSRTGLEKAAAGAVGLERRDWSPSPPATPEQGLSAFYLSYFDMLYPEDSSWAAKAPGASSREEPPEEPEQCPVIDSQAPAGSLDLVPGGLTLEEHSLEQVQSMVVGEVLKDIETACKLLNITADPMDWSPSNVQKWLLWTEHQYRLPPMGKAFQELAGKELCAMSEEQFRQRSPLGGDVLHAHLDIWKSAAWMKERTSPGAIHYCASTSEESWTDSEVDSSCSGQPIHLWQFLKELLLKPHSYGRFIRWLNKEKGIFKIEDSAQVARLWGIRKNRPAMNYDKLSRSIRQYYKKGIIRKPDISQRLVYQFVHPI
Outline: as §1

[14] = target: T9, ELF5 (Homo sapiens, UniProt Q9UKW6-2 1-255); conditions: protein: recombinant; tags: N-terminal GST; dsDNA, one strand shown
T9 sequence: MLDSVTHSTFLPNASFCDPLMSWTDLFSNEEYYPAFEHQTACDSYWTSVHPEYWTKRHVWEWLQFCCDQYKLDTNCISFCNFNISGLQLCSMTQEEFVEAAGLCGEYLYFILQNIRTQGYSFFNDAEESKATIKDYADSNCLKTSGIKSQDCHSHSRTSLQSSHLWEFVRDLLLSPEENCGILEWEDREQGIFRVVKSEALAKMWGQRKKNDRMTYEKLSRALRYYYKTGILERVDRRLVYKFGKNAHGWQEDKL
Outline: as §1

[15] = target: T10, ETV3 (Homo sapiens, UniProt P41162-2 1-143); conditions: protein: recombinant; tags: N-terminal GST; dsDNA, one strand shown
T10 sequence: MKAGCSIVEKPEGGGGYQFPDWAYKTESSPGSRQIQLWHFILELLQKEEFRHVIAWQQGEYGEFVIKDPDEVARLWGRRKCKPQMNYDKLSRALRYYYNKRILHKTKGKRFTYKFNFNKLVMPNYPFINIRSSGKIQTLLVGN
Outline: as §1

[16] = target: ETV6 (Homo sapiens, UniProt P41212 1-452); conditions: protein: recombinant; tags: N-terminal GST; dsDNA, one strand shown
Outline: as §1

Chain of ETV6 (P41212 whole entry): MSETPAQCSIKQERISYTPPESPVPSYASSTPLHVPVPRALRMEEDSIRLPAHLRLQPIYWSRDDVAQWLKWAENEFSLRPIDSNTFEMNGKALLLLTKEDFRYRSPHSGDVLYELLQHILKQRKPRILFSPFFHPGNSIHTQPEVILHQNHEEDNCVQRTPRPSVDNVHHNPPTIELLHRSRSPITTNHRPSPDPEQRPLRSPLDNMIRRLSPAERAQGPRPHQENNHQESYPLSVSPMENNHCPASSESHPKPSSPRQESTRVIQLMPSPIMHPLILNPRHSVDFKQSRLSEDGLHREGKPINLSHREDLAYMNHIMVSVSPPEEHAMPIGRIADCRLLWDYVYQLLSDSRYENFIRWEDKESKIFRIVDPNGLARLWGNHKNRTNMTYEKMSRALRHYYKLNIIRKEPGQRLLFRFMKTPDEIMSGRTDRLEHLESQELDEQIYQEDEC
Chain of ETV1 (P50549 whole entry): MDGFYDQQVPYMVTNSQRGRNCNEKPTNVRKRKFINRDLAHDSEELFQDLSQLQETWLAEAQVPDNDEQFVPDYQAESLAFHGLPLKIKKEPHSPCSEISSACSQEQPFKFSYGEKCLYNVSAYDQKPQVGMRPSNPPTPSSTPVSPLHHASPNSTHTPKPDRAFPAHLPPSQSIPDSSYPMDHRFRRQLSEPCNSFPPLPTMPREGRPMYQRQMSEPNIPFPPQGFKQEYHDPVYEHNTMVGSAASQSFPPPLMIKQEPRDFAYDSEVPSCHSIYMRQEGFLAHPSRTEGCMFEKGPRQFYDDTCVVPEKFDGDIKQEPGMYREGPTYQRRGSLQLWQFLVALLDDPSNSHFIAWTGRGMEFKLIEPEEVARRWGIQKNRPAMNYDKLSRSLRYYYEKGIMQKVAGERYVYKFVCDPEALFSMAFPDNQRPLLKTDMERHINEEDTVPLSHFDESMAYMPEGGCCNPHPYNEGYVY
Chain of CRX (O43186 whole entry): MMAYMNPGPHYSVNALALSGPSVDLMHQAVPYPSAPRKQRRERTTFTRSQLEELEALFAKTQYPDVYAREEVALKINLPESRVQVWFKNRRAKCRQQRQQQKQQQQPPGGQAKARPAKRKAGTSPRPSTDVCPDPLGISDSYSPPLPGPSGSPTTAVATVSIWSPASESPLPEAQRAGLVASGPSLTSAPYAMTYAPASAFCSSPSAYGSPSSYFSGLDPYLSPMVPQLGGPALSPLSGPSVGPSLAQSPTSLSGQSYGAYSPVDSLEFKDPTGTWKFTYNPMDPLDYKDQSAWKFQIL
Chain of ELF4 (Q99607 whole entry): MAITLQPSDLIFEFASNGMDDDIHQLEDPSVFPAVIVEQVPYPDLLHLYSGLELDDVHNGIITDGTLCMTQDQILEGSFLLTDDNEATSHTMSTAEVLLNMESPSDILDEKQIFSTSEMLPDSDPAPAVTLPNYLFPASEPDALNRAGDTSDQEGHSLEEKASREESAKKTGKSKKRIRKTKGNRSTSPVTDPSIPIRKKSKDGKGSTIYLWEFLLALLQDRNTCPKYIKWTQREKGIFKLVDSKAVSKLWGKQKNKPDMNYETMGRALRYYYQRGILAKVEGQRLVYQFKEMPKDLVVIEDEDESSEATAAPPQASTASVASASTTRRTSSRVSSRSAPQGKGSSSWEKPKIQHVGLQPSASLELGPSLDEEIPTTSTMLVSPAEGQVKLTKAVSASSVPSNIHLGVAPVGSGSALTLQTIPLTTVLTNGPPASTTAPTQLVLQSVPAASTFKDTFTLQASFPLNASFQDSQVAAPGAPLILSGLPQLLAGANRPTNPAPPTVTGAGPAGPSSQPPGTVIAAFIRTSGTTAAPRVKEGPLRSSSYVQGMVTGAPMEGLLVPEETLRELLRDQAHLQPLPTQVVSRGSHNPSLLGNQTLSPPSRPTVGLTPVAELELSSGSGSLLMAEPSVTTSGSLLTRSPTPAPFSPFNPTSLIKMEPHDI
Chain of ETV5 (P41161 whole entry, the tested form may be a part): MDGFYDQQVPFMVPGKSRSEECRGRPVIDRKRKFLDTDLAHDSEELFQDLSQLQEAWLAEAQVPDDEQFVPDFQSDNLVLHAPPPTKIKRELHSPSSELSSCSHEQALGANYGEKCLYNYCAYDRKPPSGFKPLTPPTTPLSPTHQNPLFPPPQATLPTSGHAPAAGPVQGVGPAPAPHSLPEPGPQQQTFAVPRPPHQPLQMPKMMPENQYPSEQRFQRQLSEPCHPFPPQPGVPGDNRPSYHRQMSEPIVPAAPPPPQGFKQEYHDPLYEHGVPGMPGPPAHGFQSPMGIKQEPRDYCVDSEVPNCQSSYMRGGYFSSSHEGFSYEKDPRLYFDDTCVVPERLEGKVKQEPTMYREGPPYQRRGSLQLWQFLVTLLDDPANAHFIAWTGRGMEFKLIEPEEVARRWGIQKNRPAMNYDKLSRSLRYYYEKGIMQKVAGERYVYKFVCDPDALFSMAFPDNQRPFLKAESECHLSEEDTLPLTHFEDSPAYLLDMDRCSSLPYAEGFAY
Chain of HSF1 (Q00613 whole entry): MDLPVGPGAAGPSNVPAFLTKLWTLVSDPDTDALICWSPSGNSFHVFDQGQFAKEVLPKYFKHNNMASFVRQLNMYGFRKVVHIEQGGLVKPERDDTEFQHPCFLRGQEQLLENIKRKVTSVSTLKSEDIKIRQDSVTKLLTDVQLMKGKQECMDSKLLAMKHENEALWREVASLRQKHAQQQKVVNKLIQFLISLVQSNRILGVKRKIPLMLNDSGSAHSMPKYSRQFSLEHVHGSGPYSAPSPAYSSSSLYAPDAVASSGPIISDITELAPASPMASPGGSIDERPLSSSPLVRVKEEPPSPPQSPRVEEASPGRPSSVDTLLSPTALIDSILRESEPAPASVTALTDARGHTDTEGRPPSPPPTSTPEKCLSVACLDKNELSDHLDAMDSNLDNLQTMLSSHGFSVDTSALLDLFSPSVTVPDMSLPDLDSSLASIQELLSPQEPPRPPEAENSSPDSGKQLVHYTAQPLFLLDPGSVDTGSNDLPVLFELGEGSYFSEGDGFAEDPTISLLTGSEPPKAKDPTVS

| Sequence | binding signal [1] | binding signal [2] | binding signal [3] | binding signal [4] | binding signal [5] | binding signal [6] | binding signal [7] | binding signal [8] | binding signal [9] | binding signal [10] | binding signal [11] | binding signal [12] | binding signal [13] | binding signal [14] | binding signal [15] | binding signal [16] |
| --- | --- | --- | --- | --- | --- | --- | --- | --- | --- | --- | --- | --- | --- | --- | --- | --- |
| TAGGTT | 1.13 fold enrichment (6-mer frequency, TF over GST control) | 1.18 fold enrichment (6-mer frequency, TF over GST control) | 1.16 fold enrichment (6-mer frequency, TF over GST control) | 1.09 fold enrichment (6-mer frequency, TF over GST control) | 1.12 fold enrichment (6-mer frequency, TF over GST control) | 1.33 fold enrichment (6-mer frequency, TF over GST control) | 1.14 fold enrichment (6-mer frequency, TF over GST control) | 1.25 fold enrichment (6-mer frequency, TF over GST control) | 1.13 fold enrichment (6-mer frequency, TF over GST control) | 1.06 fold enrichment (6-mer frequency, TF over GST control) | 1.08 fold enrichment (6-mer frequency, TF over GST control) | 1.06 fold enrichment (6-mer frequency, TF over GST control) | 1.17 fold enrichment (6-mer frequency, TF over GST control) | 1.06 fold enrichment (6-mer frequency, TF over GST control) | 1.14 fold enrichment (6-mer frequency, TF over GST control) | 1.16 fold enrichment (6-mer frequency, TF over GST control) |
| ATCGTT | 1 fold enrichment (6-mer frequency, TF over GST control) | 1.02 fold enrichment (6-mer frequency, TF over GST control) | 1.03 fold enrichment (6-mer frequency, TF over GST control) | 1.04 fold enrichment (6-mer frequency, TF over GST control) | 1.12 fold enrichment (6-mer frequency, TF over GST control) | 1.13 fold enrichment (6-mer frequency, TF over GST control) | 1.03 fold enrichment (6-mer frequency, TF over GST control) | 1.14 fold enrichment (6-mer frequency, TF over GST control) | 1.06 fold enrichment (6-mer frequency, TF over GST control) | 1.01 fold enrichment (6-mer frequency, TF over GST control) | 1.11 fold enrichment (6-mer frequency, TF over GST control) | 1.06 fold enrichment (6-mer frequency, TF over GST control) |  |  | 1 fold enrichment (6-mer frequency, TF over GST control) | 1.06 fold enrichment (6-mer frequency, TF over GST control) |
